From PubChem BioAssay AID720650 (Broad Institute, 2013) come the findings set out here.

Values without a mark were called inactive. Calls of active or inactive are those of the source. The rule behind the calls is not given here.

This test is described as follows: C difficile toxins, biochemical counterscreen, UDPG substrate absence, confirmatory dose response (AID 720650). The conditions noted are these: series mostly up to 19.5 µM; activity change, negative = inhibition: at the top concentration.
As to `O=[N+]([O-])c1ccc(S(=O)(=O)Nc2nc(-c3ccccc3)cs2)cc1`, the “activity change, negative = inhibition” value was -12.8%.
With `COc1ccc(C2=NS(=O)(=O)N(C)C(C(=O)N(C)Cc3ccccc3)=C2)cc1`, the “activity change, negative = inhibition” value was -4.01%.
Same read-out and setting: to `COc1cc2ccccc2cc1C(=O)N/N=C/c1cccs1` belongs -4.51%.
By AC50 is commonly meant the concentration giving half of the maximal activity seen. With `CCn1c(=S)[nH]c2c(=O)n(C)c(=O)n(C)c21`, the AC50 is 13.2 µM (active).
Turning to `CCCNC(=O)Nc1ccc2c(c1)C(=O)N(C)[C@H]1CC[C@H](CC(=O)NC3CCC3)O[C@@H]1CO2`, the “activity change, negative = inhibition” value was 15.4%.
